Laboratory results as given in PubChem BioAssay (NCI).
Compounds without any hit were thinned out: in the full panel of roughly 79,000, 15% have a hit. Unmarked numbers belong to inactive results. Calls of active or inactive are those of the source. Cut-off read from the data, not from the text of the source: active = growth inhibition above about 70%; inactive = the rest.

Experiment: NCI Yeast Anticancer Drug Screen. Data for the rad14 strain (AID 159);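 note: 0% = growth of vehicle-treated control cultures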
Details: S. cerevisiae rad14 strain growth inhibition, stronger effect = higher value
Method: Growth inhibition of yeast strains with defined genetic alterations is measured as a screen for potential anti-cancer activity. Selected strains with alterations in DNA damage repair or cell cycle control were exposed to compounds and growth inhibition was measured relative to vehicle treated controls. The strain used in this assay is rad14

O=c1c2ccccc2[se]n1-c1cccnc1
growth inhibition (at 1.2 µM): -28% | growth inhibition (at 3.7 µM): 2% | growth inhibition (at 11.0 µM): 38% | growth inhibition (at 33.0 µM): 89% (active) | growth inhibition (at 100.0 µM): 84% (active)

Oc1cccc2cccnc12
growth inhibition (at 1.2 µM): 22% | growth inhibition (at 3.7 µM): 85% (active) | growth inhibition (at 11.0 µM): 98% (active) | growth inhibition (at 33.0 µM): 98% (active) | growth inhibition (at 100.0 µM): 98% (active)

COC(=O)C1c2cc3c(c(O)c2C(O)CC1(C)O)C(=O)c1c(O)cc2c(c1C3=O)OC1OC2(C)C(O)C(N(C)C)C1O (stereo not given)
growth inhibition (at 1.2 µM): 0% | growth inhibition (at 3.7 µM): 16% | growth inhibition (at 11.0 µM): 79% (active) | growth inhibition (at 33.0 µM): 97% (active) | growth inhibition (at 100.0 µM): 92% (active)

CSc1ccccc1[As](C)C
growth inhibition (at 1.2 µM): 5% | growth inhibition (at 3.7 µM): 26% | growth inhibition (at 11.0 µM): 87% (active) | growth inhibition (at 33.0 µM): 99% (active) | growth inhibition (at 100.0 µM): 100% (active)

COc1cc(O)c2c(O)c3c(c4c2c1[C@]1(C4)C(C)=CCCC1(C)C)[C@H](O)[C@@]1(O)CC(=O)C(C(N)=O)=C(O)[C@@]1(O)C3=O
growth inhibition (at 1.2 µM): -57% | growth inhibition (at 3.7 µM): 50% | growth inhibition (at 11.0 µM): 97% (active) | growth inhibition (at 33.0 µM): 97% (active) | growth inhibition (at 100.0 µM): 93% (active)

CCN(CC)CCBr
growth inhibition (at 1.2 µM): -1% | growth inhibition (at 3.7 µM): -1% | growth inhibition (at 11.0 µM): -1% | growth inhibition (at 33.0 µM): -1% | growth inhibition (at 100.0 µM): 7%

CNCC(O)c1ccc(O)c(O)c1.[Pt].c1ccc([PH+](c2ccccc2)c2ccccc2)cc1.c1ccc([PH+](c2ccccc2)c2ccccc2)cc1
growth inhibition (at 1.2 µM): -1% | growth inhibition (at 3.7 µM): -3% | growth inhibition (at 11.0 µM): 4% | growth inhibition (at 33.0 µM): 98% (active) | growth inhibition (at 100.0 µM): 96% (active)

COC(=O)C1C2c3ccccc3C(c3ccccc32)C1C(=O)OC (stereo not given)
growth inhibition (at 1.2 µM): 2% | growth inhibition (at 3.7 µM): 2% | growth inhibition (at 11.0 µM): 0% | growth inhibition (at 33.0 µM): 8% | growth inhibition (at 100.0 µM): 13%
